Like-named read-outs stand apart in the source and are kept apart here.
Columns and labels:
Parameters in all cases: species or system human, MV4-11 + K-562 + COLO205 + SK-N-BE2 + OVCAR-8
[1] = test system: ADCK3; settings: read-out: apparent Kd, n = 1
[2] = test system: ADRBK1; settings: read-out: apparent Kd; compound concentrations: 100 nM and 1000 nM (sheet 'Samples'), CATDS: 0.28294798490762901; n = 1
[3] = test system: AKT2; settings: read-out: apparent Kd, compound concentrations: 100 nM and 1000 nM (sheet 'Samples'), n = 1
[4] = test system: GALK1; settings: read-out: apparent Kd; compound concentrations: 100 nM and 1000 nM (sheet 'Samples'), CATDS: 0.119899430557505; n = 1
[5] = test system: MAPK14; settings: read-out: apparent Kd; compound concentrations: 100 nM and 1000 nM (sheet 'Samples'), CATDS: 0.15490410585255601; n = 1
[6] = test system: MAPK1; settings: read-out: apparent Kd; compound concentrations: 100 nM and 1000 nM (sheet 'Samples'), CATDS: 0.12427254642557201; n = 1
[7] = test system: PIK3CD; settings: read-out: apparent Kd, n = 1
[8] = test system: PIM2; settings: read-out: apparent Kd; compound concentrations: 100 nM and 1000 nM (sheet 'Samples'), CATDS: 0.117779820663657; n = 1
[9] = test system: STK16; settings: read-out: apparent Kd; compound concentrations: 100 nM and 1000 nM (sheet 'Samples'), CATDS: 0.13061388910889801; n = 1
[10] = test system: ADCK1; settings: read-out: apparent Kd, n = 1
[11] = test system: ATM; settings: read-out: apparent Kd; compound concentrations: 100 nM and 1000 nM (sheet 'Samples'), CATDS: 0.154535696206207; n = 1
[12] = test system: CDC42BPG; settings: read-out: apparent Kd; compound concentrations: 100 nM and 1000 nM (sheet 'Samples'), CATDS: 7.3873319351317801E-2; n = 1
[13] = test system: CDKL5; settings: read-out: apparent Kd; compound concentrations: 100 nM and 1000 nM (sheet 'Samples'), CATDS: 0.103192047261391; n = 1
[14] = test system: CLK1; settings: read-out: apparent Kd; compound concentrations: 100 nM and 1000 nM (sheet 'Samples'), CATDS: 0.10181470937503199; n = 1
[15] = test system: CLK2; settings: read-out: apparent Kd; compound concentrations: 100 nM and 1000 nM (sheet 'Samples'), CATDS: 0.42234286586488101; n = 1
[16] = test system: CLK4; settings: read-out: apparent Kd; compound concentrations: 100 nM and 1000 nM (sheet 'Samples'), CATDS: 0.12045713212899201; n = 1
[17] = test system: PRKAG2; settings: read-out: apparent Kd; compound concentrations: 100 nM and 1000 nM (sheet 'Samples'), CATDS: 7.6138264702913502E-2; n = 1
[18] = test system: ERCC2; settings: read-out: apparent Kd; compound concentrations:100 nM and 1000 nM (sheet 'Samples'); n = 1
[19] = test system: MAP4K5; settings: read-out: apparent Kd; compound concentrations:100 nM and 1000 nM (sheet 'Samples'); n = 1
[20] = test system: CIT; settings: read-out: apparent Kd; compound concentrations:100 nM and 1000 nM (sheet 'Samples'); n = 1
[21] = test system: CSNK1D; settings: read-out: apparent Kd; compound concentrations:100 nM and 1000 nM (sheet 'Samples'); n = 1
[22] = test system: CSNK1E; settings: read-out: apparent Kd; compound concentrations:100 nM and 1000 nM (sheet 'Samples'); n = 1
[23] = test system: T1, DJA1; settings: read-out: apparent Kd; compound concentrations:100 nM and 1000 nM (sheet 'Samples'); n = 1
T1 construct: gene DNAJA1

[24] = test system: GAK; settings: read-out: apparent Kd; compound concentrations:100 nM and 1000 nM (sheet 'Samples'); n = 1
[25] = test system: IARS; settings: read-out: apparent Kd; compound concentrations:100 nM and 1000 nM (sheet 'Samples'); n = 1
[26] = test system: PRKACB; settings: read-out: apparent Kd; compound concentrations:100 nM and 1000 nM (sheet 'Samples'); n = 1
[27] = test system: PRKCD; settings: read-out: apparent Kd; compound concentrations:100 nM and 1000 nM (sheet 'Samples'); n = 1
[28] = test system: PRKCQ; settings: read-out: apparent Kd; compound concentrations:100 nM and 1000 nM (sheet 'Samples'); n = 1
[29] = test system: PRKD2; settings: read-out: apparent Kd; compound concentrations:100 nM and 1000 nM (sheet 'Samples'); n = 1
[30] = test system: PRKD3; settings: read-out: apparent Kd; compound concentrations:100 nM and 1000 nM (sheet 'Samples'); n = 1
[31] = test system: TNIK; settings: read-out: apparent Kd; compound concentrations:100 nM and 1000 nM (sheet 'Samples'); n = 1
[32] = test system: AKT1; settings: read-out: apparent Kd; compound concentrations: 100 nM and 1000 nM (sheet 'Samples'), CATDS: 0.104224113270125; n = 1
[33] = test system: CSNK1A1; settings: read-out: apparent Kd; compound concentrations: 100 nM and 1000 nM (sheet 'Samples'), CATDS: 0.102191451764392; n = 1
[34] = test system: MAP2K1; settings: read-out: apparent Kd; compound concentrations: 100 nM and 1000 nM (sheet 'Samples'), CATDS: 0.110237039965707; n = 1
[35] = test system: NQO1; settings: read-out: apparent Kd; compound concentrations: 100 nM and 1000 nM (sheet 'Samples'), CATDS: 0.123163223225838; n = 1
[36] = test system: RIOK2; settings: read-out: apparent Kd; compound concentrations: 100 nM and 1000 nM (sheet 'Samples'), CATDS: 0.117096482211817; n = 1
[37] = test system: ZAK; settings: read-out: apparent Kd; compound concentrations: 100 nM and 1000 nM (sheet 'Samples'), CATDS: 0.14081253885296899; n = 1
[38] = compound concentrations:100 nM and 1000 nM (sheet 'Samples')

O=C1NC(=O)C(c2c[nH]c3ccccc23)=C1c1ccccc1 [RO0316849-000]
potency estimated from few doses ([1]; compound concentrations: 100 nM and 1000 nM (sheet 'Samples'), CATDS: 0.47545697813848398): 812 nM | potency estimated from few doses [2]: 2270 nM | potency estimated from few doses ([3]; CATDS: 0.297394073145339): 2010 nM

Cc1ccc(NC(=O)c2ccnc(N3CCN(C)CC3)c2)cc1-c1ccc(C(=O)NCC2CC2)cc1 [GW775604X]
potency estimated from few doses ([1]; compound concentrations: 100 nM and 1000 nM (sheet 'Samples'), CATDS: 0.117650755909267): 1660 nM | potency estimated from few doses [4]: 1570 nM | potency estimated from few doses [5]: 840 nM | potency estimated from few doses [6]: 1430 nM | potency estimated from few doses ([7]; compound concentrations: 100 nM and 1000 nM (sheet 'Samples'), CATDS: 0.661841764967533): 59 nM | potency estimated from few doses [8]: 1650 nM | potency estimated from few doses [9]: 1250 nM

CCOc1ccc2c(-c3ccnc(Nc4cccc(C(F)(F)F)c4)n3)cnn2n1 [GW811761X]
potency estimated from few doses ([10]; compound concentrations: 100 nM and 1000 nM (sheet 'Samples'), CATDS: 8.5431360664487602E-2): 1140 nM | potency estimated from few doses [11]: 257 nM | potency estimated from few doses [12]: 2020 nM | potency estimated from few doses [13]: 644 nM | potency estimated from few doses [14]: 667 nM | potency estimated from few doses [15]: 49.8 nM | potency estimated from few doses [16]: 438 nM | potency estimated from few doses ([7]; compound concentrations: 100 nM and 1000 nM (sheet 'Samples'), CATDS: 0.16747258598029099): 220 nM | potency estimated from few doses [17]: 1760 nM

Nc1ncc(-c2cccnc2)c2scc(-c3ccc4c(c3)CCN4C(=O)Cc3ccccc3)c12 [GSK683281A]
potency estimated from few doses [1, 38]: 760 nM | potency estimated from few doses [18]: 1560 nM | potency estimated from few doses [19]: 1560 nM

O=C(Nc1cccc(-c2nn3ncccc3c2-c2ccnc(Nc3cccc(C(F)(F)F)c3)n2)c1)c1c(F)cccc1F [GSK299495A]
potency estimated from few doses ([1]; compound concentrations: 100 nM and 1000 nM (sheet 'Samples'), CATDS: 1): 233 nM

Cc1n[nH]c2ccc(-c3cc(OC[C@@H](N)Cc4ccccc4)cnc3-c3ccoc3)cc12.Cc1n[nH]c2ccc(-c3cc(OC[C@@H](N)Cc4ccccc4)cnc3-c3ccoc3)cc12.O=C(O)C(F)(F)F.O=C(O)C(F)(F)F [GSK507358A]
potency estimated from few doses [10, 38]: 1140 nM | potency estimated from few doses [20]: 1120 nM | potency estimated from few doses [21]: 711 nM | potency estimated from few doses [22]: 1160 nM | potency estimated from few doses [23]: 890 nM | potency estimated from few doses [24]: 1500 nM | potency estimated from few doses [25]: 2080 nM | potency estimated from few doses [7, 38]: 108 nM | potency estimated from few doses [26]: 1740 nM | potency estimated from few doses [27]: 1510 nM | potency estimated from few doses [28]: 1580 nM | potency estimated from few doses [29]: 690 nM | potency estimated from few doses [30]: 353 nM | potency estimated from few doses [31]: 141 nM

COc1cccc(-n2cnc3c(N)ncnc32)c1 [SKF-97416]
potency estimated from few doses ([1]; compound concentrations: 100 nM and 1000 nM (sheet 'Samples'), CATDS: 0.45631454504768898): 155 nM | potency estimated from few doses [32]: 2120 nM | potency estimated from few doses ([3]; CATDS: 0.10421017655023999): 2120 nM | potency estimated from few doses [33]: 2240 nM | potency estimated from few doses [34]: 1830 nM | potency estimated from few doses [35]: 1400 nM | potency estimated from few doses [36]: 1580 nM | potency estimated from few doses [37]: 1050 nM
